Experimental data from publication PMC5540273 (PLoS ONE, 2017).

tested on: p38-delta; settings: concentration: 1 μM, replicates: in singlicate; n = 1
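Note: KINOMEscan kinase panel screen.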

Compound	%Inh
OCCOCCn1ccc2ncnc(Nc3ccc(Oc4cccc(Cl)c4)c(Cl)c3)c21	0%
Fc1cccc(COc2ccc(Nc3ncnc4cc[nH]c34)cc2Cl)c1	28%
CC(C)(C)OC(=O)NC1CCCN(c2cc(-c3ccc4c(N)n[nH]c4c3)nc(N)n2)C1 (centres unmarked) [GSK2286096]	47%
Oc1ccc2ncnc(Nc3ccc(OCc4ccccc4)cc3)c2c1 [GI262866]	36%
CC(C)N1CCC(n2cnc(-c3ccc(F)cc3)c2-c2ccnc(N)n2)CC1 [SB-223132]	0%
O=C(Nc1ccccc1)Nc1ccc(Oc2ccc3nccn3n2)cc1	2%
COc1ccc(Nc2nccc(N3CCC(NC(=O)c4cccc(NC(C)=O)c4)C3)n2)cc1 (centres unmarked) [GSK1379732]	22%
COC(=O)c1cccc(NC(=O)NCCNc2ccnc(Nc3ccc(F)cc3)n2)c1 [GSK1379883]	40%
Clc1cccc(-c2nc(Nc3ccncc3)c3ccccc3n2)c1 [GW873004]	17%
CNc1nccc(-c2c(-c3ccc(F)cc3)ncn2CCCN2CCOCC2)n1 [SB-222516]	0%
Cl.c1ccc(Cn2ncc3cc(Nc4ncnc5ccccc45)ccc32)cc1 [GW273749]	39%
C[C@@H]1CCN(C(=O)CO)C[C@@H]1N(C)c1ncnc2[nH]ccc12	13%
Nc1n[nH]c2nnc(-c3ccccc3)cc12 [SB-517389]	39%
CCC(CC)(CC)n1cnc2c(N)ncnc21 [SKF-97620]	0%
CCn1c(-c2ccncc2)nc2cnccc21 [SB-735216]	4%
Cc1ccc(NC(=O)c2cccc(C#N)c2)cc1-c1ccc(C(=O)Nc2ccncc2)cc1 [GSK1398463]	48%
Cc1cc(N2CCC(NS(=O)(=O)c3ccc(F)cc3)CC2)nc(Nc2cccc(C#N)c2)n1.O=C(O)C(F)(F)F [GSK1653537]	8%
O=C(c1ccc(-c2cc(-c3c[nH]nc3-c3ccccn3)ccn2)cc1)N1CCCC1 [GW792479]	0%

Compound	%Inh
Cn1ccc2ncnc(Nc3ccc(Oc4cccc(Cl)c4)c(Cl)c3)c21	40%
Fc1ccc(-c2ncn(CCCNCc3ccccc3)c2-c2ccncc2)cc1	1%
Cn1cc(-c2ccc3c(c2)CCN3C(=O)Cc2cccc(C(F)(F)F)c2)c2c(N)ncnc21 [GSK2606414]	20%
Cn1ccc2ncnc(Oc3ccc(NC(=O)Nc4cccnc4)c(Cl)c3)c21	0%
O=C(NCCCN1CCCC1=O)c1cnc(NCc2cc(Cl)ccc2Cl)nc1NC1CCNCC1	42%
Fc1cccc(COc2ccc(Nc3ncnc4sc(-c5ccc[nH]5)cc34)cc2Cl)c1 [GW707818]	46%
COc1ccc(Nc2nccc(N3CCC(NC(=O)Nc4ccc5c(c4)OCO5)C3)n2)cc1 (centres unmarked) [GSK1379745]	14%
O=C(Nc1n[nH]c2nc(-c3ccco3)c(Br)cc12)c1ccc(CN2CCCC2)cc1.O=C(O)[C@H](O)[C@@H](O)C(=O)O [SB-742352]	0%
Nc1nc(-c2cccnc2)c(-c2ccnc3ccccc23)s1 [GW684083]	27%
NC(=O)c1sc(-n2cnc3ccccc32)cc1OCc1ccccc1F [GSK1024306]	0%
COc1cc2c(Nc3cccc(NC(=O)c4ccccc4)c3)ncnc2cc1OCCCN1CCOCC1 [GSK223810]	0%
CSc1nn2c(=O)cc(N3CCOCC3)nc2n1Cc1cccc(Cl)c1Cl [GSK2347225]	59%
FC(F)(F)c1ccc(-c2cc(-c3c[nH]nc3-c3ccccn3)ccn2)cc1 [GW599550]	50%
COc1ccc(-c2oc3ncnc(N)c3c2-c2ccc(OC)cc2)cc1 [SB-589132]	42%
c1ccc(-c2ccc3c(-c4ccnc(Nc5ccc6c(c5)OCCO6)n4)cnn3n2)cc1 [GW818941]	26%
Clc1cc(Nc2ncnc3cc[nH]c23)ccc1OCc1ccccn1	37%
CC(C)(C)c1ccc(-n2cnc3c(N)ncnc32)cc1 [SKF-97263]	11%
